Bioassay records: PubChem BioAssay, The Scripps Research Institute Molecular Screening Center
hcDAF12 agonist = H. contortus DAF-12 activation, primary screen; HEK293 hcDAF-12 lit1-tk-luc reporter, luminescence; 0% DMSO, 100% Δ7-dafachronic acid; activation, % at 6.8 µM; 370,000 tested, 1.4% active;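 active = activation above the mean of all tested compounds plus 3 SD, cut at about 5.5% in these data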;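 also: 100% = response to 3 µM Δ7-dafachronic acid high control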
ssDAF12 agonist = activates DAF-12 receptor from parasite S. stercoralis; HEK293 ssDAF-12/GRIP1 lit1-tk-luc reporter, luminescence; % of 3 µM dafachronic acid response; AID 652126; activation, % at 6.8 µM; 370,000 tested, 1% active;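 active = activation above the mean over all tested compounds plus 3 SD, cut at about 0.9% in these data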;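 also: 0% = DMSO-only wells and 100% = 3 µM delta7-dafachronic acid wells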
DAX1 inh-1 = blocks DAX1 repression of SF-1 activated StAR promoter. HEK293T StAR-luciferase reporter, SF-1/DAX-1 repression relief. inhibition, % at 6.8 µM. 370,000 tested, 1.1% active. AID 652010;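 active = inhibition above the mean over all tested compounds plus 3 SD, cut at about 3.6% in these data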;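 also: 0% = DAX-1 cells with DMSO and 100% = cells lacking DAX-1 with DMSO; higher inhibition means more luminescence from relief of DAX-1 repression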
DAX1 inh-2 = inhibitors of human orphan nuclear receptor DAX1 (NR0B1); inhibition, % at 6.75 µM; HEK293 Gal4-DAX1 luciferase reporter, luminescence; 340,000 tested, 0.99% active; P51843; AID 504766;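 active = inhibition above the mean over all tested compounds plus 3 SD, cut at about 4.2% in these data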;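 also: 0% = DAX1-transfected cells with DMSO and 100% = empty-vector control cells with DMSO; inhibition shows as a rise in luminescence from relieved DAX1 repression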
Target sequence (P51843 207-470 limits assumed): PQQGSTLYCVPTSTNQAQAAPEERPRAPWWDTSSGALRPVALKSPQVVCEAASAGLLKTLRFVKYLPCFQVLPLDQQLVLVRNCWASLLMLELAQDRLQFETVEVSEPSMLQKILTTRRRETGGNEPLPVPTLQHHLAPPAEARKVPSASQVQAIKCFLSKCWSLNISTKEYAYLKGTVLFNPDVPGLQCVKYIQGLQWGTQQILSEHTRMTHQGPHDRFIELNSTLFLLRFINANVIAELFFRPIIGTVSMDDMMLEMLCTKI
AHR activator = activators of human aryl hydrocarbon receptor | AID 2796 | AHR-responsive luciferase reporter cells, luminescence | activation, % at 5 µM | P35869 | 320,000 tested, 2.5% active; in the data active = activation above about 47%;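 also: 0% = vehicle wells and 100% = reference agonist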
hgDAF12 agonist = hgDAF-12 agonism, primary luciferase screen. HEK293 GAL4-hgDAF12 UAS-luciferase reporter, agonist luminescence; normalized to butyrate control. activation, % at 6.8 µM. 370,000 tested, 1.8% active. AID 687014;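 active = activation above a cutoff set at the mean of all screened compounds plus 3 SD, cut at about 10% in these data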;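 also: 0% = DMSO wells and 100% = sodium butyrate wells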
AHR act confirm = confirmation of human aryl hydrocarbon receptor activators | shares compounds with AHR activator | human cells, AHR-responsive luciferase reporter, luminescence | activation, % at 9 µM | 2,300 tested, 87% active | AID 2845; in the data active = activation above about 49%;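 also: HepG2 hepatoma cells carrying a DRE-driven firefly luciferase reporter; 0% = vehicle wells and 100% = reference agonist wells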
PXR counter = PXR activation, counter-screen for AHR activators; shares compounds with AHR activator; cell-based PXR reporter, luciferase luminescence; activation, % at 11.6 µM; 2,300 tested, 88% active; in the data active = activation above about 11%;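 also: human hepatoma DPX-2 cells expressing full-length human PXR; 0% = DMSO and 100% = reference agonist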
Target sequence (O75469 whole entry, looked up): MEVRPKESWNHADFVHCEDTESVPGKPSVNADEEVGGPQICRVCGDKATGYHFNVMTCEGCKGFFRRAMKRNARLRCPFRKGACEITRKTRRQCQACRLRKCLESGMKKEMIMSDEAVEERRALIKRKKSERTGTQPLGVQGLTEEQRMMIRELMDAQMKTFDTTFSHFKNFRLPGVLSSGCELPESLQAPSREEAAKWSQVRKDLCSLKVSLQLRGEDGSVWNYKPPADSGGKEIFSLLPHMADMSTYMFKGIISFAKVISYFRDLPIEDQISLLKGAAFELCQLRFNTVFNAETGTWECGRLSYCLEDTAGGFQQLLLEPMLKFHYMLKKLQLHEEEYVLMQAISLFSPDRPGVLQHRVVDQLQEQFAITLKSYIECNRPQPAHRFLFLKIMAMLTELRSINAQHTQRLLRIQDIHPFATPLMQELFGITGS
Starred values were filed as active, the others as inactive; nt = not tested or not shown. Rows were chosen to be rich in hits. Some 5.7% of all compounds tested hit in one or more screens of this group.

SMILES | hcDAF12 agonist | ssDAF12 agonist | DAX1 inh-1 | DAX1 inh-2 | AHR activator | hgDAF12 agonist | AHR act confirm | PXR counter
N/C(=N\OC(=O)C12CC3CC(CC(C3)C1)C2)c1ccccc1 | 3.5 | -0.7 | -0.8 | 2.4 | 3.7 | 0.1 | nt | nt
C[N+](C)(C)CC/C=C1/c2ccccc2CSc2ccccc21 | 0.0 | -1.4 | 0.8 | -1.0 | -0.8 | 0.4 | nt | nt
COc1ccccc1-n1c(SCC(=O)NCC2CCCO2)nc2c([nH]c3ccccc32)c1=O (centres undefined) | 2.2 | 0.6 | -1.4 | 1.4 | 90.1* | -0.4 | 127.2* | 164.5*
CCn1nc(C(=O)Nc2cccc3ccccc23)c(Cl)c1Cl | 1.1 | -0.4 | -0.2 | 0.6 | 85.0* | 2.8 | 95.5* | 16.6*
CCCCn1nnnc1SCC(=O)Nc1ccc2c(c1)OCO2 | 1.2 | -1.2 | 0.1 | 0.3 | 90.2* | 1.5 | 82.1* | 30.1*
O=C(CCS(=O)(=O)c1ccc(Br)cc1)NC1CCCC1 | nt | nt | nt | -0.4 | -0.6 | nt | nt | nt
COc1cccc(-n2c(N)c(-c3nc4ccccc4[nH]3)sc2=S)c1 | -0.6 | -1.1 | 0.2 | 0.2 | 88.9* | 5.9 | 129.7* | 97.1*
N#Cc1c(-c2cccs2)cc(-c2cccnc2)nc1N | 2.1 | -1.3 | -1.2 | 0.0 | 101.7* | -1.0 | 129.5* | 27.8*
CC(CC(=O)O)CC(=O)Nc1cc(C(F)(F)F)cc(C(F)(F)F)c1 (centres undefined) | -0.1 | -1.6 | -0.2 | 4.1 | -2.7 | 3.4 | nt | nt
COc1ccccc1-n1c(SCC(=O)Nc2ccc(NC(C)=O)cc2)nc2c([nH]c3ccccc32)c1=O | 2.7 | 0.7 | -0.2 | 1.5 | 81.4* | 0.8 | 99.5* | 119.2*
COc1ccc(CSc2nnc(C)s2)cc1F | 0.7 | -0.1 | 2.4 | 0.3 | 0.1 | 10.8* | nt | nt
COc1cccc(C2C(C(=O)OC(C)C)=C(C)N=c3s/c(=C\c4ccc(C(=O)O)cc4)c(=O)n32)c1 (centres undefined) | -1.4 | -0.9 | 0.0 | 0.8 | -2.2 | 2.0 | nt | nt
Cc1cc(NC(=O)c2oc3ccccc3c2C)ccc1-n1cnnn1 | 0.1 | -1.4 | -1.3 | -1.3 | 98.8* | -0.2 | 99.5* | 14.2*
Cc1ccc2nc(-c3ccc(NC(=O)CSc4ccccc4)cc3)[nH]c2c1 | 3.0 | -0.6 | 3.0 | 1.6 | 3.8 | 8.1 | nt | nt
O=C1C(Cl)=C(Nc2ccc(O)cc2)C(=O)c2ccccc21 | 2.9 | -1.1 | -1.9 | -2.9 | 131.8* | -4.0 | 111.7* | nt
CCOc1ccccc1NC(=O)Nc1ccncc1 | -3.8 | -1.2 | 0.1 | -0.2 | 139.0* | 1.6 | 86.3* | 18.4*
O=c1oc(-c2ccc(O)c(O)c2)cc2cccc(O)c12 | 6.9* | 2.6* | 2.0 | 3.8 | 22.0 | 6.5 | nt | nt
Cn1cccc1C(=O)NCC1CCCCC1 | -0.4 | -1.0 | -0.6 | 0.4 | 8.0 | 10.0 | nt | nt
CCOc1ccccc1C(=O)NCC(=O)Nc1ccc2c(c1)OCO2 | 1.7 | 0.1 | 2.9 | 1.3 | 83.4* | 1.7 | 100.2* | 102.4*
O=C(Nc1cccc([N+](=O)[O-])c1)c1ccc2nsnc2c1 | -1.3 | -1.3 | -1.6 | 0.9 | 13.0 | -0.9 | nt | nt
Cc1cc(Nc2ccc(Cl)cc2)nc(N)n1 | 0.1 | -1.1 | 0.6 | 1.0 | 7.4 | 4.0 | nt | nt
COc1cc(-c2cc(=O)c3c(O)cc(O)cc3o2)ccc1O | nt | nt | nt | nt | -2.1 | nt | nt | nt
CC(C)NC(=O)COc1ccc(S(=O)(=O)N2CCCC2)cc1 | -1.2 | -0.8 | -0.3 | -0.7 | 87.0* | 0.3 | -3.5 | 15.6*
O=C1CCCc2nc3c(cc21)C(O)Oc1c-3ccc2ccccc12 (centres undefined) | 2.3 | -0.9 | 2.1 | 1.3 | 147.8* | 12.4* | 13.0 | 44.8*
O=C(COc1cccc(C(F)(F)F)c1)Nc1cccnc1 | -0.9 | -1.9 | -0.3 | -0.5 | 9.1 | 1.5 | nt | nt
SMILES | hcDAF12 agonist | ssDAF12 agonist | DAX1 inh-1 | DAX1 inh-2 | AHR activator | hgDAF12 agonist | AHR act confirm | PXR counter
COc1cccc(NC(=O)c2c(C)nn(-c3ccccc3)c2Cl)c1 | 0.0 | -1.1 | 0.0 | 0.3 | nt | 3.0 | nt | nt
COc1ccc(Cl)cc1C(=O)NNC(=O)c1[nH]c(C)c(C(C)=O)c1C | 3.2 | -0.7 | -0.6 | 1.6 | 81.1* | 1.0 | 96.3* | 49.8*
O=C(c1ccc(F)cc1)N1CCN2C(=O)c3ccccc3C12c1ccccc1 (centres undefined) | -0.8 | -1.0 | 0.2 | 1.4 | -1.0 | -2.6 | nt | nt
Cc1cc(N/N=C/c2ccccc2O)nc(-c2ccccc2O)n1 | 2.4 | 0.8 | -0.1 | -1.2 | 118.6* | 0.6 | 40.2 | 9.0
C=C(C)Cn1c(=O)c(NC(=O)c2ccccc2)c2n(c1=S)CCC2 | 0.6 | -0.6 | 0.0 | 0.2 | 5.0 | 1.9 | nt | nt
Cc1ccc(C(=O)c2sc3c(c2N)c(=O)[nH]c(=O)n3CCc2ccccc2)cc1 | 3.1 | -0.2 | -1.7 | 0.7 | 86.0* | 5.2 | 92.5* | 42.4*
N/C(=N\OC(=O)COc1ccc2ccccc2c1)c1ccccn1 | -0.9 | -1.4 | -0.6 | -1.2 | -4.6 | 6.2 | nt | nt
COc1ccc(C2c3[nH]c4ccccc4c3C[C@H]3C(=O)N(c4ccccc4C(=O)N4CCC(C(=O)O)CC4)C(=O)N23)cc1 (some centres undefined) | 5.3 | -0.7 | 0.6 | 2.3 | 11.0 | 1.3 | nt | nt
COc1cc(/C=N/NC(N)=S)cc(Br)c1OCc1ccccc1F | -3.1 | -2.4 | -2.7 | -2.4 | 53.9* | -2.6 | nt | nt
COc1ccc2ccccc2c1/C=N/NC(=O)c1nnn(-c2nonc2N)c1CN(C)C | -1.3 | -1.1 | 0.3 | -0.1 | 3.0 | 0.8 | nt | nt
CC1=NN(C(N)=S)C(=O)C1N=Nc1cccc(Cl)c1 (centres undefined) | 6.1* | 0.7 | 0.8 | 1.0 | 85.0* | 7.4 | 148.2* | 27.2*
O=C(Nc1ccccc1Cl)c1ccccc1CC(O)(c1ccccc1)c1ccccc1 | -1.1 | -1.4 | -1.2 | 1.1 | nt | -0.9 | nt | nt
O=C1CCC(=O)c2oc3ccccc3c2N1 | -1.4 | -1.0 | -0.2 | -0.8 | -0.1 | 0.8 | nt | nt
O=C1CCN(Cc2ccc(Br)cc2)CCN1CCO | -0.9 | -1.0 | -0.7 | -0.2 | -1.6 | -0.6 | nt | nt
CCn1c(C)cc(/C=C2/SC(=O)N(C(C)C(=O)OC)C2=O)c1C (centres undefined) | 0.2 | 0.4 | 0.7 | 0.2 | -5.2 | 5.7 | nt | nt
CN1CCC(Oc2ccc(Sc3ccccc3)cc2)CC1 | 5.5 | -0.8 | 0.8 | 0.0 | 3.4 | 10.7* | nt | nt
Cc1cc(N/N=C\c2ccccc2)nc(-c2ccccc2O)n1 | -0.4 | 0.0 | -0.5 | -2.2 | 82.3* | 1.8 | 107.9* | 15.2*
COc1cccc(NC(=O)Nc2ccc3c(c2)CCC3)c1 | 3.8 | -0.7 | 4.1* | 0.8 | 4.7 | 11.7* | nt | nt
Cc1[nH]n(C(N)=S)c(=O)c1N=Nc1cccc(Cl)c1 | 5.1 | -0.2 | 0.3 | 2.9 | 114.2* | 4.0 | 114.6* | 12.6*
